Laboratory results as given in PubChem BioAssay (Tox21).
Inconclusive results are not listed. A call without a number means that no potency is given here. The source made the active and inactive calls. Calls follow the shape of the dose curve; as a rule, active = well fitted cell-killing curve with a large enough effect in the repeat runs; inconclusive = weak or mixed curves, or effect the other way; inactive = flat fitted curve, though single readings scatter.

Assay: qHTS assay to identify small molecule antagonists of the estrogen receptor alpha (ER-alpha) signaling pathway using the BG1 cell line in the presence of 0.1 nM 17-beta-estradiol - cell viability counter screen (AID 1259241); also: nearly all actives have a fitted effect of over 40% in size
Settings: VM7Luc4E2 (BG1) viability, CellTiter-Fluor protease, 22 h, 0.1 nM estradiol agonist added; series mostly up to 92.4 µM
From the text: National Center for Advancing Translational Sciences [NCATS]
NIH Chemical Genomics Center [NCGC]
U.S. Environmental Protection Agency [EPA]
National Institutes of Environmental Health Sciences [NIEHS]
National Toxicology Program [NTP]
U.S. Food and Drug Administration [FDA]
Estrogen receptor (ER), a member of the nuclear hormone receptor plays an important role in development, metabolic homeostasis and reproduction. Two subtypes of ER, ER-alpha and ER-beta, have similar expression patterns with some uniqueness in both types. Endocrine disrupting chemicals (EDCs) and their interactions with steroid hormone receptors like ER causes disruption of normal endocrine function. Therefore, it is important to understand the effect of environmental chemicals in ER signaling pathway. For identifying ER antagonists, VM7Luc4E2 cell line was used to screen against Tox21 compound libraries.
VM7Luc4E2 cell line (provided by Denison MS, University of California) endogenously express full-length ER-alpha and is stably transfected with a plasmid containing four estrogen responsive elements (ERE) upstream of a luciferase reporter gene. The current screening for identification of ER-alpha inhibitors against Tox21 compound libraries used lower concentration (0.1 nM) of 17beta-Estradiol as a stimulator. The cytotoxicity of the Tox21 compound libraries against VM7Luc4E2 cell line was tested by measuring live-cell protease activity using CellTiter-Fluor assay in the same wells.
Tox21 Assay Protocol Summary:
VM7Luc4E2 cells were cultured in phenol red free assay medium containing 10% charcoal stripped FBS for 5 days prior to the assay. The cells were dispensed at 4,000 cells/well in 4 uL of assay medium into white wall/solid-bottom 1536-well plates (Corning Life Sciences, Corning, NY) using a Multidrop Combi (ThermoFisher Scientific, Waltham, MA) dispenser. After the assay plates were incubated at 37C and 5% CO2 for 24 hr, 23 nL of compounds dissolved in DMSO, positive controls or DMSO only was transferred to the assay plates by a Pintool station (Kalypsys, San Diego, CA). The transfer of compounds was followed by the addition of 1 uL of 0.1 nM (final concentration) agonist (17beta-Estradiol)/assay medium using a Flying Reagent Dispenser (FRD, Aurora Discovery, San Diego, CA). The plates were incubated at 37C and 5% CO2 for 22 hr. For cytotoxicity assay, 1 uL of CellTiter-Fluor reagent (Promega Corporation, Madison, WI) was added to each well using the FRD and after 30 min incubation at 37C and 5% CO2, The fluorescence intensity was measured using ViewLux plate reader (PerkinElmer, Shelton, CT).
Potency is read from the fitted curve at half-maximal effect.

Compound | Potency
CC1=C(/C=C/C(C)=C/C=C/C(C)=C/CO)C(C)(C)CCC1 | inactive
CCOC(=O)C1OC1c1ccccc1 (stereo not given) | inactive
CC(=O)CCc1ccccc1 | inactive
CN(C)c1cccc(O)c1 | inactive
CCCCC(CC)C(=O)OCCOCCOCCOC(=O)C(CC)CCCC (stereo not given) | inactive
O=Nc1ccc(O)cc1 | inactive
COCC(=O)O | inactive
ClC1=C(Cl)C(Cl)(Cl)C(Cl)=C1Cl | inactive
O=[N+]([O-])c1cccc(Cl)c1 | inactive
Cc1ccc(N)c(S(=O)(=O)O)c1 | inactive
CC(=O)[C@@]1(O)CC[C@H]2[C@@H]3CCC4=CC(=O)CC[C@]4(C)[C@H]3CC[C@@]21C | inactive
c1ccc2ccccc2c1 | inactive
CCCCCCCCCCC=CC1CC(=O)OC1=O (stereo not given) | inactive
COCC(C)O (stereo not given) | inactive
O=C(Cl)c1c(Cl)c(Cl)c(C(=O)Cl)c(Cl)c1Cl | inactive
CC[Si](OC(C)=O)(OC(C)=O)OC(C)=O | inactive
CC(C)(C)C1CCC(O)CC1 (stereo not given) | inactive
OCC#CCO | inactive
CCc1ccccc1O | inactive
OCCOCCOCCOCCO | inactive

Compound | Potency
CCCCCCCCC | inactive
NCCc1ccc(O)c(O)c1 | 34.5 µM (active)
Clc1cc(Cl)c(Cl)cc1Cl | inactive
CC1COc2ccccc2N1C(=O)C(Cl)Cl (stereo not given) | inactive
Oc1ccc2ccccc2c1 | inactive
C/C=C(C)/C=C/C=C(C)C | inactive
CCC(C)C=O (stereo not given) | inactive
O=[N+]([O-])c1cc(N(CCO)CCO)ccc1NCCO | 34.4 µM (active)
Nc1cc(-c2ccncc2)c[nH]c1=O | inactive
C=C(C)C(=O)OCCCCCC | inactive
C[C@@H]1O[C@@H](OC[C@H]2O[C@@H](Oc3c(-c4ccc(O)c(O)c4)oc4cc(O)cc(O)c4c3=O)[C@H](O)[C@@H](O)[C@@H]2O)[C@H](O)[C@H](O)[C@H]1O | inactive
OC[C@@H](O)[C@@H](O)[C@H](O)[C@@H](O)CO | inactive
CCCCC(CC)COC(=O)/C=C\C(=O)OCC(CC)CCCC (stereo not given) | inactive
O=C(O)c1cc(-c2ccccc2)nc2ccccc12 | inactive
NS(=O)(=O)c1cc2c(cc1Cl)NC=NS2(=O)=O | inactive
O=C1CCCCC1 | inactive
S=c1nc[nH]c2nc[nH]c12 | inactive
Oc1ccc2ccccc2c1N=Nc1ccccc1 | 30.6 µM (active)
O=C(Oc1ccccc1)c1ccc(O)cc1 | inactive
COC(=O)Nc1nc2ccc(Sc3ccccc3)cc2[nH]1 | inactive
